Test systems include SR leukemia; RPMI-8226 leukemia; OVCAR-8 ovarian; OVCAR-5 ovarian; OVCAR-4 ovarian; SK-OV-3 ovarian; IGROV1 ovarian; OVCAR-3 ovarian; NCI/ADR-RES ovarian; T-47D breast; BT-549 breast; MDA-MB-435 melanoma; SW-620 colon; MCF7 breast; HCT-116 colon; HCC-2998 colon; KM12 colon; HS 578T breast.
What all share (assay): NCI-60 one-dose screen, 48 h (100 = growth as untreated, 0 = no growth, -100 = all killed)
Common to all, as to conditions: 10 µM unless noted

Several values for one entry are separate records, joined by “and”; a condition that tells them apart may be missing. Equal entries are not always repeated. Compounds without any hit were thinned out: in the full panel of roughly 83,000, 20% have a hit.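 Activity criterion: percent growth below 10, measured after cells in 96-well plates were exposed to a single compound concentration for 48 hours.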 Activity calls are given as the source filed them.

In the case of `COc1ccc(Cn2c(NCCN=C(N)N)nc(=O)n(Cc3ccc(F)cc3)c2=O)cc1`, the growth in the test with SR leukemia is 85.5% (inactive); in the test on RPMI-8226 leukemia, 87.9% (inactive) and 92.2% (inactive); with OVCAR-8 ovarian, 101% (inactive) and 99.9% (inactive); in the test on OVCAR-5 ovarian it was 89.9% (inactive) and 95.8% (inactive); in the test with OVCAR-4 ovarian it was 101% (inactive) and 92.5% (inactive); in the test with SK-OV-3 ovarian it was 98.8% (inactive) and 96.2% (inactive). Besides, the growth is 90.3% (inactive) and 103% (inactive) in the test with IGROV1 ovarian; 96.5% (inactive) and 104% (inactive) in the test with OVCAR-3 ovarian; 114% (inactive) and 103% (inactive) with NCI/ADR-RES ovarian; 91.4% (inactive) and 87.7% (inactive) in the test on T-47D breast; 86.9% (inactive) and 70.2% (inactive) with BT-549 breast; 100% (inactive) and 109% (inactive) in the test with MDA-MB-435 melanoma. Besides, the growth in the test with SW-620 colon was 101% (inactive) and 95.1% (inactive); with MCF7 breast, 93.3% (inactive) and 93% (inactive); in the test on HCT-116 colon it was 88.7% (inactive) and 98.3% (inactive); in the test on HCC-2998 colon it was 104% (inactive) and 102% (inactive); in the test with KM12 colon, 114% (inactive) and 106% (inactive).
Consider `Cc1ccc2nc3c(nc2c1)-c1cccc2cccc-3c12`, for which the growth in the test with SR leukemia is 64.9% (inactive); with RPMI-8226 leukemia, 89.9% (inactive); in the test with OVCAR-8 ovarian it was 69.6% (inactive); with OVCAR-5 ovarian, 94.6% (inactive); in the test with OVCAR-4 ovarian, 92% (inactive); in the test with SK-OV-3 ovarian it was 112% (inactive). Moreover, the growth in the test on IGROV1 ovarian is 63.9% (inactive); in the test on OVCAR-3 ovarian, 88.1% (inactive); in the test with HS 578T breast it was 92.9% (inactive); in the test with NCI/ADR-RES ovarian, 86.1% (inactive); in the test with T-47D breast it was 87.6% (inactive); in the test on MDA-MB-435 melanoma it was 103% (inactive). In addition, the growth in the test with SW-620 colon is 71.1% (inactive); in the test with MCF7 breast, 38.3% (inactive); in the test with HCT-116 colon it was 89.4% (inactive); in the test on HCC-2998 colon, 103% (inactive); in the test with KM12 colon, 75.4% (inactive).
For `CCNC(=O)Nc1ccc(-c2nc3c(c(N4CCOC[C@@H]4C)n2)CCN(C2COC2)C3)cc1`, the growth was 47.9% (inactive) and 11.8% (inactive) with SR leukemia; 23.3% (inactive) and 6.21% (active) in the test on RPMI-8226 leukemia; 48% (inactive) and 0.436% (active) in the test with OVCAR-8 ovarian; 46.7% (inactive) and 23.1% (inactive) with OVCAR-5 ovarian; 23.1% (inactive) and -13% (active) with OVCAR-4 ovarian; 13.9% (inactive) and -35% (active) with SK-OV-3 ovarian. In addition, the growth in the test with IGROV1 ovarian was 15.2% (inactive) and -12.9% (active); with OVCAR-3 ovarian, 40.4% (inactive) and 16% (inactive); with NCI/ADR-RES ovarian it was 90.4% (inactive) and 12.4% (inactive); in the test with T-47D breast, -12.4% (active) and -25.3% (active); in the test on BT-549 breast, 28.9% (inactive) and -1.93% (active); in the test on MDA-MB-435 melanoma, 32.9% (inactive) and 0.798% (active). Further, the growth in the test with SW-620 colon is 62.2% (inactive) and 14% (inactive); with MCF7 breast, 15.6% (inactive) and 11.8% (inactive); in the test with HCT-116 colon it was 58.9% (inactive) and 28.5% (inactive); in the test with HCC-2998 colon it was 50% (inactive); in the test on KM12 colon, 47.5% (inactive) and 17.1% (inactive).
On to `NS(=O)(=O)c1cc2c(cc1Cl)NC(C(Cl)Cl)NS2(=O)=O` (stereo not drawn), for which the growth with SR leukemia is 99.8% (inactive); in the test on RPMI-8226 leukemia it was 96.7% (inactive) and 100% (inactive); with OVCAR-8 ovarian, 99.2% (inactive) and 95.3% (inactive); in the test with OVCAR-5 ovarian, 96.6% (inactive); with OVCAR-4 ovarian, 97.4% (inactive) and 114% (inactive); with SK-OV-3 ovarian, 106% (inactive) and 114% (inactive). The growth in the test on IGROV1 ovarian is 101% (inactive) and 109% (inactive); in the test on OVCAR-3 ovarian, 119% (inactive) and 126% (inactive); in the test on HS 578T breast, 124% (inactive) and 128% (inactive); in the test on NCI/ADR-RES ovarian, 101% (inactive) and 108% (inactive); in the test with T-47D breast it was 104% (inactive); in the test on BT-549 breast, 70.5% (inactive) and 102% (inactive). Further, the growth in the test with SW-620 colon was 110% (inactive); in the test with MCF7 breast, 93.1% (inactive) and 110% (inactive); in the test with HCT-116 colon, 101% (inactive) and 100% (inactive); in the test with HCC-2998 colon, 111% (inactive); in the test with KM12 colon, 111% (inactive).
As to `C#CCN(C)Cc1ccccc1`, the growth in the test on SR leukemia was 108% (inactive) and 101% (inactive); in the test on RPMI-8226 leukemia it was 98.2% (inactive) and 107% (inactive); in the test with OVCAR-8 ovarian, 101% (inactive) and 98% (inactive); in the test with OVCAR-5 ovarian, 116% (inactive); with OVCAR-4 ovarian, 112% (inactive) and 114% (inactive); in the test with SK-OV-3 ovarian, 104% (inactive) and 103% (inactive). For the same compound, the growth is 103% (inactive) and 120% (inactive) in the test on IGROV1 ovarian; 111% (inactive) and 104% (inactive) with OVCAR-3 ovarian; 119% (inactive) and 96.1% (inactive) with HS 578T breast; 101% (inactive) and 102% (inactive) with NCI/ADR-RES ovarian; 96.9% (inactive) and 99.3% (inactive) with T-47D breast; 107% (inactive) and 98.3% (inactive) with MDA-MB-435 melanoma. Besides, the growth in the test on SW-620 colon is 104% (inactive) and 103% (inactive); in the test on MCF7 breast, 118% (inactive) and 95.9% (inactive); with HCT-116 colon it was 99.6% (inactive) and 86.9% (inactive); in the test with HCC-2998 colon, 103% (inactive) and 97.7% (inactive); in the test on KM12 colon, 109% (inactive) and 102% (inactive).
Take `O=C(CCl)c1ccc2c(c1)Nc1ccccc1S2`: the growth in the test with SR leukemia is 13.6% (inactive) and 6.19% (active); in the test on RPMI-8226 leukemia it was 63.4% (inactive) and 52.1% (inactive); in the test on OVCAR-8 ovarian it was 95.1% (inactive) and 88.7% (inactive); with OVCAR-5 ovarian, 105% (inactive) and 117% (inactive); in the test on OVCAR-4 ovarian, 90.1% (inactive) and 83.4% (inactive); in the test with SK-OV-3 ovarian, 100% (inactive) and 99.3% (inactive). Besides, the growth in the test with IGROV1 ovarian was 104% (inactive) and 93.3% (inactive); with OVCAR-3 ovarian, 96.8% (inactive) and 71.6% (inactive); with NCI/ADR-RES ovarian, 94.7% (inactive) and 95.9% (inactive); in the test with T-47D breast, 71.2% (inactive) and -3.6% (active); in the test with BT-549 breast, 74% (inactive) and 76.1% (inactive); in the test with MDA-MB-435 melanoma, 100% (inactive) and 88.9% (inactive). Also, the growth was 92.2% (inactive) and 79.1% (inactive) in the test with SW-620 colon; 85.5% (inactive) and -32.4% (active) in the test with MCF7 breast; 69.1% (inactive) and 64.3% (inactive) in the test on HCT-116 colon; 83.3% (inactive) in the test on HCC-2998 colon; 104% (inactive) and 102% (inactive) in the test with KM12 colon.
As to `c1ccc2cc(C[n+]3ccn(Cc4ccc5ccccc5n4)c3)ccc2c1`, the growth was -3.69% (active) and 31.5% (inactive) with SR leukemia; 3.76% (active) and 13.1% (inactive) with RPMI-8226 leukemia; 1.74% (active) and 23.8% (inactive) with OVCAR-8 ovarian; 13.4% (inactive) and 50.9% (inactive) with OVCAR-5 ovarian; 11.5% (inactive) and 33.7% (inactive) with OVCAR-4 ovarian; -11.7% (active) and 34.2% (inactive) in the test on SK-OV-3 ovarian. In addition, the growth with IGROV1 ovarian was 11.6% (inactive) and 25.1% (inactive); in the test on OVCAR-3 ovarian it was -1.69% (active) and 21.7% (inactive); with NCI/ADR-RES ovarian, 103% (inactive) and 102% (inactive); in the test with T-47D breast, -5.71% (active) and 13.1% (inactive); with BT-549 breast it was -15.9% (active) and 12.2% (inactive); in the test with MDA-MB-435 melanoma, 4.58% (active) and 19.6% (inactive). In addition, the growth in the test on SW-620 colon is 18.9% (inactive) and 56.4% (inactive); with MCF7 breast it was 9.04% (active); in the test with HCT-116 colon it was 2.66% (active); in the test with HCC-2998 colon, 11.1% (inactive) and 30.9% (inactive); with KM12 colon it was -7.63% (active) and 12.6% (inactive).
As for `Oc1c(CN2CCCCC2)ccc2cccnc12`, the growth in the test with SR leukemia is 32.4% (inactive) and 33.2% (inactive); in the test on RPMI-8226 leukemia it was 58.5% (inactive); with OVCAR-8 ovarian, 33.1% (inactive) and 23.3% (inactive); in the test with OVCAR-5 ovarian, 68.9% (inactive) and 51.1% (inactive); in the test on OVCAR-4 ovarian, 29.3% (inactive); with SK-OV-3 ovarian, 54.5% (inactive) and 50.8% (inactive). Besides, the growth in the test with OVCAR-3 ovarian was 14.4% (inactive) and 52.7% (inactive); in the test on HS 578T breast it was 89.5% (inactive) and 89.1% (inactive); in the test on NCI/ADR-RES ovarian, 7.05% (active) and 4.34% (active); in the test with T-47D breast, 38.8% (inactive) and 36.4% (inactive); in the test on BT-549 breast, 94.7% (inactive) and 63.4% (inactive); in the test with MDA-MB-435 melanoma, 63.9% (inactive). Also, the growth with SW-620 colon was 44% (inactive) and 44.7% (inactive); in the test with MCF7 breast, 38.9% (inactive); with HCT-116 colon it was 10.1% (inactive) and 15.2% (inactive); in the test with HCC-2998 colon, 96.5% (inactive) and 59.7% (inactive); in the test on KM12 colon, 44.5% (inactive) and 32.6% (inactive).
For the compound `CN(C)c1ccc(/C=C(\C#N)c2ccccc2)cc1`, the growth in the test with SR leukemia was -18.5% (active) and 14.1% (inactive) and 8.15% (active); with RPMI-8226 leukemia it was -23% (active) and 37.2% (inactive) and 10.1% (inactive); in the test with OVCAR-8 ovarian it was 26.9% (inactive) and 43.7% (inactive) and 38% (inactive); in the test with OVCAR-5 ovarian it was 41.5% (inactive) and 62.4% (inactive) and 55.4% (inactive); in the test with OVCAR-4 ovarian, 48.4% (inactive) and 61.8% (inactive) and 78.6% (inactive); in the test on SK-OV-3 ovarian it was 30.9% (inactive) and 32.4% (inactive) and 29.9% (inactive). Besides, the growth in the test with OVCAR-3 ovarian was -57.9% (active) and 11.6% (inactive) and -12.2% (active); in the test with HS 578T breast, 28.3% (inactive) and 56.2% (inactive) and 28.9% (inactive); in the test on NCI/ADR-RES ovarian, -41.2% (active) and 13.3% (inactive) and 20.9% (inactive); with T-47D breast it was 39.5% (inactive) and 36.1% (inactive) and 29.8% (inactive); in the test on BT-549 breast it was 51.3% (inactive) and 52.8% (inactive) and 49.5% (inactive); in the test with MDA-MB-435 melanoma it was -44.1% (active) and -7.42% (active) and -26.3% (active). The growth was 18.1% (inactive) and 33.3% (inactive) and 21.8% (inactive) in the test with SW-620 colon; 23.6% (inactive) and 24.5% (inactive) and 33% (inactive) with MCF7 breast; 17.4% (inactive) and 27.1% (inactive) and 19.8% (inactive) in the test on HCT-116 colon; -28.9% (active) and 68.2% (inactive) and 47.7% (inactive) in the test with HCC-2998 colon; 13% (inactive) and 38.8% (inactive) and 28.7% (inactive) in the test on KM12 colon.

The values above are taken from PubChem BioAssay (NCI).
